Measured values published in PubChem BioAssay (NCI).
This is part of a sample that, as a whole, favours compounds with a hit. Of some 83,000 tested, about 20% had one in any assay.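 Activity criterion: percent growth below 10, measured after cells in 96-well plates were exposed to a single compound concentration for 48 hours.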 Values without a mark were called inactive. Calls of active or inactive are those of the source.

Experiments:
Assay in all cases: NCI-60 one-dose screen, 48 h (100 = growth as untreated, 0 = no growth, -100 = all killed)
HCT-15 colon = details: 10 µM unless noted
HT29 colon = details: 10 µM unless noted
SNB-19 CNS = details: 10 µM unless noted
U251 CNS = details: 10 µM unless noted
PC-3 prostate = details: 10 µM unless noted
SK-MEL-5 melanoma = details: 10 µM unless noted
UACC-62 melanoma = details: 10 µM unless noted
LOX IMVI melanoma = details: 10 µM
SK-MEL-28 melanoma = details: 10 µM unless noted

Compound	growth (HCT-15 colon)	growth (HT29 colon)	growth (SNB-19 CNS)	growth (U251 CNS)	growth (PC-3 prostate)	growth (SK-MEL-5 melanoma)	growth (UACC-62 melanoma)	growth (LOX IMVI melanoma)	growth (SK-MEL-28 melanoma)
CC(C)c1sc(NC(=O)c2cc(NC(=O)c3cc(NC(=O)c4cscn4)cn3C)cn2C)nc1C(=O)NCCCN(C)C	98.6%	2.45% (active)	-9.66% (active)	-38.4% (active)	-26.3% (active)	-3.44% (active)	-73.5% (active)	-94% (active)	-16.3% (active)
COc1cc(C2CC(c3cc(OC)c(OC)c(OC)c3)=Nc3c(N)nc(N)nc3N2)ccc1Oc1nc(NCCO)nc(N2CCOCC2)n1 (stereo not drawn)	102%	107%	94.9%	101%	100%	99%	102%		108%
O=C1NC(=O)/C(=C/c2ccccc2OCc2cc3ccccc3nc2Cl)S1	84%	108%	39.2%	58%	112%	67.6%	52%		102%
Cn1cc(-c2nc(N)nnc2-c2c[nH]c3ccc(Br)cc23)c2cccnc21	33.2%	23.1%	52.7%	39.5%	59.9%	26.3%	53.9%		59.9%
COc1c(F)ccc(C(=O)Nc2ccc3nc(NC(=O)C4CCCN(S(=O)(=O)c5ccc(Br)c(F)c5)C4)sc3c2)c1F (stereo not drawn)	73.6%	78.2%	81.9%	69.8%	62.6%	85.7%	72%	78.9%	99.6%
O=C(N1c2ccccc2Sc2ccccc21)n1ccc2cccnc21	40.2%	60.7%	74.3%	51.3%	39.8%	45.9%	47.5%	44.8%	76.9%
CC(=O)Nc1ccc(-c2cn(-c3cccc(C(=O)Nc4ccc(N5CCN(C)CC5)cc4)c3)nn2)cn1	91.5%	6.82% (active)	49.4%	50.8%	72.2%	87.8%	114%		101%
COc1ccc(NC(=O)[C@H](CO)NC(=O)OC(C)(C)C)cc1C(=O)Nc1cccc(C2CC(=O)c3c(cc(OC)c(OC)c3OC)O2)c1 (stereo partly drawn)	33%	49.4%	69.2%	61.9%	49.8%	27.9%	49.1%		71.4%
O=C1c2c(c3c4cc(F)ccc4oc3c3[nH]c4ccc(Br)cc4c23)C(=O)N1O	48.1%	68.6%	14.2%	18.5%	20.2%	6.06% (active)	18.6%		43.6%
COc1cc(CNC(=O)/C=C/c2ccc3c(c2)OCO3)ccc1OCc1cn(-c2ccc([N+](=O)[O-])cc2)nn1	97.3%	121%	86.5%	96.2%	103%	89.3%	78.9%		99.9%
CCCCSc1nc(Nc2ccc(S(N)(=O)=O)cc2)c(C#N)c(-c2ccc(Cl)cc2)n1	-8.65% (active)	8.86% (active)	45.5%	-55.7% (active)	55.8%	59.6%	48.4%	-99.9% (active)	63%
COc1cc2c(c(OC)c1OC)C(=O)CC(c1cccc(NC(=O)c3cccc(NC(=O)[C@H](C)NC(=O)OC(C)(C)C)c3)c1)O2 (stereo partly drawn)	44.2%	62.2%	78.8%	78.1%		25.9%	39.7%		85.6%
CN(C)c1ccnc(CNCCSC2(c3ccc(C(F)(F)F)cc3)c3ccccc3CCc3ccccc32)c1	-82.8% (active)	-65.9% (active)		-94.9% (active)	-35.3% (active)	-99.6% (active)	-5.98% (active)	-98.1% (active)	-81.7% (active)
CC1(c2cc3cc(Br)ccc3oc2=O)NC(=O)c2c(/C=C/C(=O)OC3CC4CCC3(C)C4(C)C)cccc2N1 (stereo not drawn)	82.9%	88.7%		69.8%		74.5%	79.8%	84.5%	86.5%
COc1ccc(C2=NN(c3ccccc3)C(c3ccc(OCc4ccccc4)c(OC)c3)C2)cc1OC (stereo not drawn)	93.8%	86.6%	98.9%	108%			85.1%	105%	104%
Cc1ccc2c(c1)nc(-c1ccccc1)n2CC(=O)N=Nc1c(O)[nH]c2ccc(Br)cc12	-79.9% (active)	-67.6% (active)		-74.3% (active)	-78% (active)	-57.3% (active)	-87.4% (active)	-93.6% (active)	-88.3% (active)
CCCCCCCCc1ccc(C(=O)Nc2ccc(C)cc2C(=O)O)cc1C	94%	108%		88.1%	84.2%	94.3%	91.3%	101%	109%
CC1(C)CC[C@]2(C(=O)O)CC[C@]3(C)C(=CCC4[C@@]5(C)C[C@@H](O)[C@@H]6OC(c7ccccc7Br)OC[C@@]6(C)C5CC[C@]43C)C2C1 (stereo partly drawn)	8.96% (active)	13.1%	27.7%	13.2%		7% (active)	28.5%	13.5%	39.5%
COc1ccc(-c2ccnc(SCc3cc4ccccc4[nH]c3=O)n2)cc1OC	39.5%	-80.8% (active)		-13.5% (active)	-21.9% (active)	1.35% (active)	1.83% (active)	18.8%	9.54% (active)
O=C(/C=C/Nc1ccc2oc(=O)ccc2c1)c1cc2cc(Br)ccc2oc1=O	102%	103%	97.5%		98%	103%	97.5%	99.3%	112%
O=c1[nH]c2ccccc2cc1CSc1cccc(Nc2nccc(-c3ccc4ccccc4c3)n2)c1	65.1%	81.8%		81.9%	71%	63.8%	95.2%	87.4%	106%
N/N=C(\N)c1c(N)nc(=S)[nH]c1-c1ccc(Cl)cc1Cl	111%	111%	93.4%		96.8%	108%	93.8%	106%	116%
O=c1[nH]c2ccc(Cl)cc2cc1CSc1nccc(-c2ccc(Cl)cc2)n1	56.9%	67.7%			49.9%	48.6%	31.8%	57.5%	46.1%
CC(/C=C1\SC(=S)N(CCCC(=O)NC(CC(C)C)C(=O)O)C1=O)=C\c1ccccc1 (stereo not drawn)	98.6%	119%	93.8%		55.9%	88.1%	76%	53.2%	94.8%
CN(C)c1ccnc(NCCCSC(c2ccccc2)(c2ccccc2)c2ccccc2)c1	10.7%	-51.8% (active)		6.61% (active)	7.71% (active)	-98.4% (active)	28.6%	47.9%	-77.3% (active)
Cc1cc2nc3c4ccccc4n(CC4=NCCN4)c3nc2cc1C	0.357% (active)	-74.3% (active)	15.8%	-72.5% (active)		-91.7% (active)	-91.2% (active)		-93.5% (active)
CN(C)CCCNC(=O)c1cc(NC(=O)c2cc(NC(=O)c3ccc(C#Cc4ccccc4)cc3)cn2C)cn1C	-20.6% (active)	-68.4% (active)	24.7%	-91.6% (active)		-93.7% (active)	-33.1% (active)	-100% (active)	47.1%
COc1ccc(-c2nc3cc(C)ccc3n2CC(=O)N=Nc2c(O)[nH]c3ccc(OC)cc23)cc1	-86.5% (active)	-20% (active)	4.91% (active)	-80.2% (active)		-95.9% (active)	-86.5% (active)	-98% (active)	-97.8% (active)
